Source: PubChem BioAssay (National Center for Advancing Translational Sciences (NCATS))
HP1b chromo inh = HP1-beta chromodomain-methylated histone interaction inhibition. Potency, µM (top dose mostly 114 µM), without a hit: top-dose activity change, negative = inhibition, hits mostly inhibitors. hit rate 0.56% among 390,000. AlphaScreen HP1-beta / biotin-H3K9me3 peptide binding; also: nearly all actives have a fitted effect of over 70% in size
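Compound inhibition of the preformed complex between 50 nM HP1-beta and 50 nM biotinylated H3K9me3 peptide was read by AlphaScreen. Buffer was PBS pH 7.4 with 0.01% Tween-20. Incubations ran 30 min at room temperature, with 10 ug/mL donor/acceptor beads.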
BAZ2B block = BAZ2B (human) inhibition; AlphaScreen BAZ2B-H3K14Ac peptide displacement; Potency, µM (doses to about 114 µM), without a hit: at the top dose activity change, negative = inhibition, usual class: inhibitors; hit rate 4.4% among 360,000; AID 504333; also: % is scaled to controls: 0 for no effect and ±100 for the full control effect; nearly all actives have a fitted effect of over 60% in size
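In this displacement format the biotinylated H3(5-23) peptide acetylated at Lys14 serves as ligand at 50 nM, with BAZ2B at 50 nM in PBS pH 7.4 containing 0.01% Tween-20. Donor and acceptor beads are 10 ug/mL final.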
L3MBTL1 block = inhibitors of human L3MBTL1 | AlphaScreen L3MBTL1–H3K9me1 peptide binding | Potency, µM (doses to about 57.1 µM), for the others: top-dose activity, negative = inhibition, most hits filed as inhibitors | hit rate 0.66% among 230,000 | AID 485360; also: % is scaled to controls: 0 for no effect and ±100 for the full control effect; nearly all actives have a fitted effect of over 60% in size
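L3MBTL1 50 nM + b-AHA-H3(1-15)K9me1 75 nM, 30 min RT; compound added, 30 min RT; streptavidin donor/Ni-chelate acceptor beads 10 ug/mL each final, 30 min RT dark; AlphaScreen read.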
G9a block = inhibitors of human histone lysine methyltransferase G9a. Q96KQ7. G9a H3K9 monomethylation, AlphaScreen, 2 h. hit rate 8.8% among 350,000. AID 504332. Potency, µM (titrated, usually from 102 µM), for inactives: at the highest dose activity, negative = inhibition, usual class: inhibitors; also: % is scaled to controls: 0 for no effect and ±100 for the full control effect; nearly all actives have a fitted effect of over 75% in size
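Using a bead-based AlphaScreen, monomethylated H3K9 product from 2 h room-temperature reactions (G9a 20 nM, peptide 500 nM, SAM 20 uM) was detected with 0.5 ug/mL rabbit anti-H3K9me1 antibody.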
GLS inh = blocks human kidney-isoform glutaminase activity | O94925 | GLS enzymatic activity, qHTS titration | Potency, µM (titrated, usually from 45.5 µM), inactives show top-dose activity change, negative = inhibition, usual class: inhibitors | hit rate 0.21% among 410,000 | AID 624170; also: % is scaled to controls: 0 for no effect and ±100 for the full control effect
Target sequence (O94925 whole entry, looked up, canonical isoform): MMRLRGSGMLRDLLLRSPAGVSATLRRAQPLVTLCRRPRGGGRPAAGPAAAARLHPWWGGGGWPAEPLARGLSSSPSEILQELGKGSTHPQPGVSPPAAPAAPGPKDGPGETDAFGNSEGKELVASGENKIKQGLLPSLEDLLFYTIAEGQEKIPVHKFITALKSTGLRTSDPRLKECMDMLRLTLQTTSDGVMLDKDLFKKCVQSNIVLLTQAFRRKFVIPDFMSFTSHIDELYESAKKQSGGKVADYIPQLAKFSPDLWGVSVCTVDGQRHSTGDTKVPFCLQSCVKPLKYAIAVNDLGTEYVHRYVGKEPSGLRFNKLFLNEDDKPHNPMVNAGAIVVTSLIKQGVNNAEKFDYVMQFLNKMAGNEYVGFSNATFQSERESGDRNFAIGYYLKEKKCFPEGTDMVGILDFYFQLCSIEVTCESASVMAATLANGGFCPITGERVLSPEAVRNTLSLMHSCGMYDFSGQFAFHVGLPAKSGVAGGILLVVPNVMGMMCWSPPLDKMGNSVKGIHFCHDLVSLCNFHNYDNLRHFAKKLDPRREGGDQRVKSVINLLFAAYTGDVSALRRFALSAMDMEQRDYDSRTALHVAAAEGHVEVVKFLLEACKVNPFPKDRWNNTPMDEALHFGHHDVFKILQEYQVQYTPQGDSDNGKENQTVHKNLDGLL
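Read-out is an Amplex red fluorescence increase coupled through glutamate oxidase and HRP, measured before and after 30 min room-temperature incubation. hKGA is in 45 mM KH2PO4 (pH 8.2) with 0.02% Tween-20; glutamine added as 1mM solution.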
JMJD2A Tudor = inhibitors of human JMJD2A Tudor domain | O75164 | AlphaScreen JMJD2A-Tudor / H3K4me3 peptide binding | Potency, µM (highest dose often 114 µM), inactives show at the highest dose activity change, negative = inhibition, hits mostly inhibitors | hit rate 4.4% among 390,000 | AID 504339; also: % is scaled to controls: 0 for no effect and ±100 for the full control effect; nearly all actives have a fitted effect of over 50% in size
* hit, by the source's call; ? = inconclusive; / = no result shown; [ ] = remark or other dose. Compounds with a hit are over-represented: about 10% of the library has one in this group of screens. Calls follow the shape of the dose curve; as a rule, active = well fitted curve in the direction sought with a large enough effect; inconclusive = small, poorly fitted or top-dose-only effect, or another doubt; inactive = no such curve, though single readings can be large; an effect the other way counts as inactive or inconclusive. Potency is read from the fitted curve at half-maximal effect.

SMILES | HP1b chromo inh | BAZ2B block | L3MBTL1 block | G9a block | GLS inh | JMJD2A Tudor
CSc1nnc(NC(=O)c2ccc(S(=O)(=O)N3CCOCC3)cc2)s1 | 55.8% | -4.0% | / | 10µM* | 2.6% | 5.1%
CCCCCC(=O)c1ccc(O)cc1O | 27.6% | -0.5% | 6.9% | 19.7% | -6.4% | -1.4%
O=S(=O)(NCc1ccccn1)c1ccc2ccccc2c1 | 24.1% | 0.3% | / | 12.9% | 2.1% | -7.0%
CCCn1c(SCC(=O)N2CCN(c3ccc(OC)cc3)CC2)nc2c1c(=O)n(C)c(=O)n2C | 26.5% | -27.3% | -3.0% | 50.1µM* | 43.6% | -19.9%
CCN(CC)CCC=C(c1cccs1)c1cccs1 | ? | / | / | / | 2.7% | 0.891µM*
COCCCNCC(O)COc1ccccc1F (stereo not given) | ? | 10.8% | / | 60.2% | 1.7% | 1.26µM*
c1ccc2cc(OCCOCCOc3ccc4ccccc4c3)ccc2c1 | 98.8% | 19.4% | 10.6% | 12.6% | 1.7% | 123.1%
COc1ccc2ccccc2c1-c1sc(Nc2ccccc2)n[n+]1-c1ccc(F)cc1 | ? | 31.6µM* | -11.8% | 50.1µM* | 6.5% | 39.8µM*
COc1cc(NC(=O)CCc2c(C)nc3nc(-c4cc(OC)cc(OC)c4)nn3c2C)cc(OC)c1 | 29.8% | -9.1% | / | 8.3%[59 µM] | -13.0% | -17.8%
c1ccc(-c2ccccc2OCCCCn2ccnc2)cc1 | 39.8µM* | 50.1µM* | -6.7% | / | 7.5% | 20µM*
CSc1nc2c(cc1C#N)CCCCC2 | 57.2% | 64.4% | 16.2% | -5.6%[59 µM] | -8.1% | 41.4%
COc1ccc(OC)c(-n2c(Cn3c(-c4ccccn4)nc4ccccc43)n[nH]c2=S)c1 | ? | ? | 4.5% | 2.51µM* | 3.0% | 7.94µM*
CCOc1ccccc1Nc1nc(-c2ccc(C)cc2)c(CC(=O)O)s1 | 33.5% | -9.0% | / | 7.94µM* | -2.6% | -17.2%
Clc1nc(Cl)nc(-c2cn(-c3ccccc3)c3ccccc23)n1 | 17.8% | ? | 1.9% | 12.6µM* | -0.5% | 79.4µM*
O=[N+]([O-])c1cccnc1N1CCC(c2cc(-c3ccc(Cl)cc3)n[nH]2)CC1 | ? | 50.1µM* | / | 8.91µM* | 3.1% | 25.1µM*
CC(=O)Nc1ccc(S(=O)(=O)NNC2=NS(=O)(=O)c3ccccc32)cc1 | 50.4% | 70.8µM* | / | -45.2% | 7.1% | -34.3%
N#CC1=C2SCN(Cc3ccccc3)CN2C(=O)CC1c1cccs1 (stereo not given) | -20.7% | -14.4% | -16.1% | 2µM* | 5.6% | -28.5%
CN(C)CCCNc1c2c(nc3ccccc13)CCC2 | 37.7% | -4.4% | / | 39.8µM* | 39.1% | -27.9%
COc1ccc(NC(=O)/C(Cl)=C(/Cl)S(=O)(=O)Cc2ccc(C)cc2)cn1 | 32.5% | -6.5% | / | 44.7µM* | -1.4% | -9.6%
O=C(NCCCN1CCCC1=O)c1ccc2c(=O)n(-c3ccccc3F)c(=S)[nH]c2c1 | 29.3% | ? | 0.6% | 25.1µM* | -14.0% | ?
CC1CCN(C(=O)CSc2nc3ccccc3nc2Cc2ccccc2)CC1 | 53.1%[57 µM] | 23.3% | / | 17.9%[59 µM] | -3.6% | 22.4%
CCNC(=O)CC1SC(=Nc2ccccc2C)N(C)C1=O (stereo not given) | 25.9% | 1.8% | 0.7% | 17.5%[59 µM] | -6.6% | 0.0%
CCCC12CN3CC(C)(CN(C1)C3c1ccc(CC)cc1)C2=O (stereo not given) | 67.9% | 4.3% | / | ? | 0.9% | 7.9%
CC(C)CCNC(=O)N1CCN(S(=O)(=O)c2ccc3c(ccn3C)c2)CC1 | 25.6%[57 µM] | -1.4% | / | 7.2%[59 µM] | -6.9% | -0.6%
CCCCCn1c(SCCN2CCOCC2)nc2c1c(=O)[nH]c(=O)n2C | -19.6% | 1.3% | 4.9% | 25.1µM* | -4.3% | -19.7%
SMILES | HP1b chromo inh | BAZ2B block | L3MBTL1 block | G9a block | GLS inh | JMJD2A Tudor
CC(C)[C@@H]1NC(=O)c2cc([N+](=O)[O-])cc(I)c2NCC[C@@H](C(N)=O)NC(=O)[C@H](CO)NC1=O | / | ? | -8.0% | 12.6µM* | / | /
O=[N+]([O-])c1cccc(S(=O)(=O)NCCCn2ccnc2)c1 | 1.2% | 50.1µM* | -1.4% | 25.1%[59 µM] | 1.1% | -23.0%
CCCn1nc([N+](=O)[O-])c(C(C#N)c2nc3ccccc3s2)c(Cl)c1=O (stereo not given) | 11.2µM* | 10µM* | / | 7.08µM* | 29.2% | 15.8µM*
Cc1cccc(NC(=O)Cn2c(=O)n(Cc3ccccc3)c(=O)c3sc4ccccc4c32)c1 | 15.4% | 10.5% | / | 12.2%[59 µM] | -8.0% | -5.8%
CCC(CC)NCC(O)COc1ccc(Br)cc1 (stereo not given) | ? | 28.2µM* | / | -41.8% | -24.1% | 1µM*
COc1cccc(C(=O)CC2(O)C(=O)Nc3ccc(Cl)cc32)c1 (stereo not given) | 27.5% | 6.9% | / | -28.2%[59 µM] | 12.3% | 2.1%
O=C(NCc1n[nH]c(=S)n1-c1ccc(F)cc1)c1ccc(S(=O)(=O)N2CCOCC2)cc1 | 13.4% | -1.5% | / | 14.1µM* | 13.8% | 12.6µM*
CCCSC1=C(C#N)C(c2cccs2)CC(=O)N1 (stereo not given) | -13.4% | -21.0% | -3.3% | ? | 0.0% | -9.7%
Cc1nc(SCc2ccc(C#N)cc2)n[nH]1 | 48.8% | 41.4% | 33.1% | / | 1.0% | 1.3%
Cc1ccc(S(=O)(=O)NC(=O)c2ccc(F)cc2)c(C)c1 | 24.0% | -1.3% | / | -3.6% | 2.1% | -27.2%
CCCCN(CC)C(=O)CCCn1c(=O)c2cccn2c2ccccc21 | 12.3% | ? | / | -25.5%[59 µM] | 9.1% | -17.1%
CC[C@@]1(c2ccccc2)C(=O)N(C(=O)OC)N1C(=O)OC | 64.0% | -34.1% | -1.0% | 28.2µM* | 10.4% | -10.5%
O=C(Cc1ccccc1)N(Cc1cccnc1)c1nc2c(Cl)cccc2s1 | 16.0% | ? | / | 9.1%[59 µM] | 1.3% | -19.2%
CCc1nn(CC(=O)NC(C)C)c(=O)c2cc3cc(F)ccc3n12 | 17.9% | -2.0% | / | -9.8%[59 µM] | 5.4% | -7.3%
COc1ccc(-c2nc(CSCC(=O)NCCc3ccc(OC)c(OC)c3)c(C)o2)cc1 | 44.0% | -27.4% | / | -26.4%[59 µM] | -0.4% | -8.1%
COc1ccc(NC(=O)CN2C(=O)CCn3nc(-c4cccn4C)cc32)cc1 | -3.9%[57 µM] | ? | / | -36.4%[59 µM] | -4.0% | ?
COc1cc(NC(=O)C(OC(=O)CNC(=O)c2ccccc2)c2ccccc2)cc(OC)c1 (stereo not given) | / | / | / | / | / | -11.6%
COc1ccc(N2CC(NC(=O)c3ccc(S(=O)(=O)N4CCCCC4)cc3)CC2=O)cc1 (stereo not given) | 30.6% | -4.6% | / | 3.5%[59 µM] | 1.7% | -13.0%
